Pf growth 48h = P. falciparum growth inhibition at 48 hours (one generation); Potency, µM (doses to about 28.7 µM), for the others: top-dose activity change, negative = inhibition, actives largely listed as inhibitors; 310,000 compounds, 5.9% hits; AID 504832; P. falciparum luciferase growth in erythrocytes, 48 h; also: potency is read from the fitted curve at half-maximal effect; % is scaled to controls: 0 for no effect and ±100 for the full control effect
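A one-generation exposure of luciferase-tagged malaria parasites in RPMI 1640/Albumax erythrocyte culture, 37 C and 5% CO2. Inhibition is inferred from decreased luminescence after adding detection reagent.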
Shiga toxin inh = Shiga toxin inhibition; inhibition, % at 38.7 µM; Vero cells, Shiga toxin protein synthesis inhibition reporter; AID 2315; 290,000 compounds, 9.2% hits; in the data active = inhibition mostly above about 28%, no sharp cut-off; inactive = mostly below about 43%; also: 0% is about no effect
Cycloheximide cs = affects cycloheximide protein synthesis inhibition readout, counter-screen; cell reporter, cycloheximide protein synthesis inhibition counterscreen; max response, %; 300,000 compounds, 12% hits; AID 2314; in the data active = max response mostly above about 13%, no sharp cut-off; inactive = mostly below about 14%; also: read at 38.3 µM for the half of the compounds with a filed dose; 0% is about no effect
NS1 function inh = blocks influenza NS1 protein function | 270,000 compounds, 0.4% hits | Potency, µM (highest dose often 46.1 µM), inactives show at the highest dose activity, positive = more growth; calls by dose curve; also: potency is read from the fitted curve at half-maximal effect; actives are rising curves; nearly all actives have a fitted effect of over 50% in size
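Growth recovery, yeast-based: influenza A NS1 expressed in S. cerevisiae causes slow growth, and suppressors are detected by OD600. The parent strain without NS1 is used as positive control.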
Pf growth 96h = P. falciparum growth inhibition at 96 hours; P. falciparum luciferase reporter growth, 96 h; Potency, µM (titrated, usually from 28.7 µM), inactives show at the top dose activity change, negative = inhibition, most hits filed as inhibitors; 320,000 compounds, 6.9% hits; also: potency is read from the fitted curve at half-maximal effect; % is scaled to controls: 0 for no effect and ±100 for the full control effect
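96 h incubation, 37 C, 5% CO2, of luciferase-reporter P. falciparum-infected RBCs (2% hematocrit, 0.05% parasitemia final) with test compounds; endpoint luminescence.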
The depositor's hits bear a star; i = inactive; ? = inconclusive; . = not tested or not shown; [ ] = another dose, or the depositor's remark. Hits are enriched below; roughly 21% of the tested compounds scored in any of these assays. Unless noted, calls follow the shape of the dose curve; as a rule, active = well fitted inhibition curve with a large enough effect; inconclusive = small, poorly fitted or top-dose-only effect, or another doubt; inactive = no such curve, though single readings can be large or run the other way.

SMILES	Pf growth 48h	Shiga toxin inh	Cycloheximide cs	NS1 function inh	Pf growth 96h
O=C(c1cc(-c2ccccc2Cl)nc2ccccc12)N1CCOCC1	-7%	12	-4	17%	0.37µM*
COc1ccccc1NC(=O)N1CCCC(CNC(=O)c2ccccc2Cl)C1 (centres undefined)	-25%	27	0	-11%	-2%
CC(=O)CCc1ccc(OCCCOc2cccc3cccnc23)cc1	?	46*	29*	-59%	?
O=C(O)CN1CCN(Cc2ccccc2F)C1=O	30%	2	-6	.	8%
Cc1ccc2oc(C(=O)NCc3ccc4c(c3)OCO4)c(C)c2c1	33%	2	24*	-124%	86%
NC(=O)C1CCN(C(=O)C(Cc2ccccc2)NC(=O)c2ccccc2)CC1 (centres undefined)	-5%	.	.	.	16%
COc1ccccc1N1CCN(C(=O)c2ccccc2SCC(=O)N2CCCC2)CC1	?	.	.	.	-10%
CC[C@H](C)[C@H](NC(=O)[C@H](Cc1ccc(O)cc1)NC(=O)[C@@H](NC(=O)[C@@H](N)CCCN=C(N)N)C(C)C)C(=O)N[C@@H](Cc1cnc[nH]1)C(=O)N1CCC[C@H]1C(=O)N[C@@H](Cc1ccccc1)C(=O)O	.	-11	1	.	.
CC1CCc2c(sc(NC(=O)C3CCCO3)c2C#N)C1 (centres undefined)	142%	107*	37*	.	54%
CCC1=C(OC(=O)N(CC)CC)N2C(=O)OC(=NCCOC)[C@]2(Cc2ccccc2)[C@H]2C1=CC[C@H]1C(=O)NC(=O)[C@H]12	9.3µM*	4	-6	-4%	?
CCOC(=O)C1CCCN(c2c(Nc3cccc(C)c3)c(=O)c2=O)C1 (centres undefined)	.	-5	-2	-1%	8.3µM*
O=C(CN1CCN(Cc2ccc(Cl)cc2)C1=O)NCCN1CCCC1	3%	-14	-5	-2%	0%
Cc1csc(Sc2nc3c(c(=O)[nH]c(=O)n3C)n2Cc2ccccc2Cl)n1	-19%	10	1	?	-9%
CC(C)Oc1ccc(/C(O)=C2/C(=O)C(=O)N(Cc3cccnc3)C2c2ccco2)cc1 (centres undefined)	9%	72*	62*	3%	97%
O=C(NCc1cccnc1)C1CCCN(Cc2cnn(-c3ccccc3)c2-n2cccc2)C1 (centres undefined)	.	-10	-1	2%	12µM*
Cc1cccc(N=Nc2c(N)n[nH]c2N)c1	19%	36	17*	18%	?
C/C(CC(=O)Nc1ccc(C)c(Cl)c1)=N\NC(=O)c1cccc(O)c1	3%	56*	57*	4%	?
CON/C=C(\C=Nc1ccc(Cl)cc1)c1ncc(C(F)(F)F)cc1Cl	?	9	1	-2%	?
CN(C1CCCCC1)S(=O)(=O)c1ccc(S(=O)(=O)N2CCN(C(=O)c3ccccc3F)CC2)cc1	.	-4	-5	-6%	-3%
CN(C)CCOC(=O)c1ccc(COc2ccccc2Br)o1	-23%[0.00184 µM]	2	-6	-7%	29%
Cc1nn(C)c(C(=O)NNC(=O)Nc2cccc(C(F)(F)F)c2)c1Cl	-4%	-10	3	4%	-2%
O=C(NC(=S)Nc1ccc(N2CCCCC2)cc1)c1cccs1	?	79*	52*	-1%	?
CC1CCN(Cc2c(O)ccc3c2O/C(=C\c2ccco2)C3=O)CC1	15µM*	-10	-1	8.9µM*	10µM*
COc1ccc(-n2c(Cc3cccn3C)nnc2SCC(=O)Nc2ccccc2OC)cc1	13µM*	-8	-1	-6%	?
CCC(C)(C)n1nnnc1CN1CCN(C(c2ccccc2)c2ccccc2)CC1	7.4µM*	10	-2	-50%	82%
SMILES	Pf growth 48h	Shiga toxin inh	Cycloheximide cs	NS1 function inh	Pf growth 96h
COc1ccc2nc(N3CCCCC3)c(/C=C3\SC(=S)NC3=O)cc2c1	-8%	-7	-1	-4%	4%
CCOC(=O)N1CCC(NC(=O)CCC(=O)c2ccccc2)CC1	-9%	-8	-2	-5%	8.3µM*
O=C(O)CN1C(=O)/C(=C\c2cc(Br)ccc2OCc2ccccc2Cl)SC1=S	8%	77*	42*	12%	38%
CCn1c(=O)n(CC)c2cc(N3CCCC3)c(NC(=O)c3ccc(F)cc3)cc21	?	-14	-1	0%	31%
Cc1nc2c(n1C1CCCCC1)C(=O)c1ccccc1C2=O	1.9µM*	20	-3	15%	1.3µM*
CCOC(=O)COc1ccc(S(=O)(=O)c2ccc(OCC(=O)OCC)cc2)cc1	.	21	-3	-37%	?
O=C(Cc1ccc(-n2c(=O)[nH]c3ccccc3c2=O)cc1)N1CCN(c2ccccc2)CC1	12µM*	-8	-1	6%	37%
CCC(=O)NC(=S)Nc1ccc(NC(=O)c2ccc([N+](=O)[O-])cc2Cl)cc1	-17%	24	3	0%	8%
Cc1ccc(C(=O)NCCn2ccc3ccccc32)cc1[N+](=O)[O-]	22%	80*	35*	.	27%
O=c1cc(N2CCCCCC2)[nH]c(=O)n1-c1ccccc1Cl	6%	-2	-3	.	-3%
CCN(CC)C(=O)C(=O)c1cn(CCOc2ccccc2)c2ccccc12	?	19	0	-13%	34%[5.75 µM]
Cc1sc2ncnc(N3CCC(C(=O)Nc4sc5c(c4C(N)=O)CCC(C)C5)CC3)c2c1C (centres undefined)	-9%	.	.	.	-11%
Cc1cc(C(=O)CN2CCCC(C)C2)c(C)n1-c1ccc(F)cc1 (centres undefined)	43%	53*	50*	8%	?
COc1ccc(C(=O)C(Sc2nnc(C)c(=O)[nH]2)c2ccc(OC)cc2)cc1 (centres undefined)	47%	2	0	2%	0%
CC(=O)Nc1ccc(NC(=O)c2cccc(S(=O)(=O)N(C)C3CCCCC3)c2)cc1	7.4µM*	.	.	.	?
Cc1ccccc1NS(=O)(=O)c1cc(C(=O)NCCC2=CCCCC2)ccc1C	?	-18	2	23%	?
CC1CN(C2=NC(=O)/C(=C3/C(=O)N(Cc4ccc(F)cc4)c4ccccc43)S2)CC(C)O1 (centres undefined)	?	12	1	3%	5.9µM*
Cc1[nH]c2ccccc2c1C(=O)CSC(=S)N1CCOCC1	19%	84*	17*	4%	26%
CCc1nc(Nc2ccccc2)c2nnn(Cc3ccccc3)c2n1	37%	-14	1	-11%	10µM*
Nc1nn(-c2cccc(F)n2)cc1-c1ccc(Cl)cc1	i	77*	23*	4%	i
CC(C)NCC(O)COc1cccc2ccccc12 (centres undefined)	10µM*	-12	-1	-9%	?
COc1cc(C)c(Cc2cnc(N)nc2N)cc1OC	3.8µM*	10	-6	.	2.7µM*
Cc1c(/C=N/NC(=O)C(C)(C)Oc2ccc(Cl)cc2)cnn1C	0%	-22	-2	0%	.
CC(C)N(N=Nc1ccc([N+](=O)[O-])cc1)C(C)C	?	-4	-1	6%	?
O=C(Cc1nnc(NC(=O)c2ccccc2)s1)N/N=C/c1ccco1	29%	-16	-1	14%	17%
Cc1ccc(Nc2nc(-c3sc(C)nc3C)cs2)cc1	31%	58*	25*	-56%	?
COc1ccc(S(=O)(=O)N2CCCCC2)cc1NC(=O)C1CSC2(C)CCC(=O)N12 (centres undefined)	?	18	-1	-4%	10%
CC(C)c1ccc(C(=O)NNC(=O)C2CC=CCC2C(=O)O)cc1 (centres undefined)	32%	64*	28*	-6%	33%
CN(C)C(=O)CCC(=O)N1CCCC(N2CCN(c3cccc(C(F)(F)F)c3)CC2)C1 (centres undefined)	2%	-4	1	21%	-29%
COc1ccc(CCNC(=O)COc2ccc(S(=O)(=O)NC(C)C)cc2Cl)cc1OC	?	-5	11	-14%	?

Bioassay records: PubChem, National Center for Advancing Translational Sciences (NCATS)
